In PubChem BioAssay (NCATS):
“And” between values parts separate entries of the source, which are not always exact repeats. Equal entries are not always repeated. Records with an inconclusive call do not appear. Entries that show only a call come without a potency. The source holds several records for some structures; these can differ, active in one and inactive in another. The source made the active and inactive calls. The call rests on the fitted dose curve; in most records, active means well fitted inhibition curve with a large enough effect; inconclusive means small, poorly fitted or top-dose-only effect; inactive means no such curve, though single readings can be large or run the other way.

experiment: P-glycoprotein substrates identified in KB-3-1 adenocarcinoma cell line, qHTS therapeutic library screen (AID 1346986); settings: KB-3-1 parental cells viability, CellTiter-Glo, 72 h; series mostly up to 44.5 µM; further: nearly all actives have a fitted effect of over 60% in size;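 further: potency is for cytotoxicity meaning loss of cell viability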
Procedure: The ATP-binding cassette transporters P-glycoprotein (P-gp) is known to limit brain penetration of many chemotherapy drugs. […] We used the CellTiter-Glo viability assay to test library compounds against the parental KB-3-1 human cervical adenocarcinoma cell line and the colchicine-selected sub-line KB-8-5-11 that over-expresses P-gp. KB-8-5-11 cells were also tested in the presence of a P-gp inhibitor (tariquidar) to assess reversability of transporter-mediated resistance. Of the tested compounds, a total of 90 P-gp substrates were identified including 55 newly identified P-gp substrates. Substrates were confirmed using an orthogonal killing assay against HEK-293 cells transfected with P-gp. As exemplars, we confirmed that AT7159 (cyclin-dependent kinase inhibitor); AT9283, (Janus kinase 2/3 inhibitor); ispinesib (kinesin spindle protein inhibitor); gedatolisib (PKI-587, phosphoinositide 3-kinase/mammalian target of rampamycin inhibitor); GSK-690693 (AKT inhibitor); and KW-2478 (heat shock protein 90 inhibitor) were substrates , and direct ATPase stimulation was assessed. ABCG2 was also found to confer high levels of resistance to AT9283, GSK-690693 and gedatolisib, while ispinesib, AT7519 and KW-2478 were weaker substrates.
The HeLa derivative cell line, KB-3-1, and its colchicine-selected, P-gp-overexpressing subline, KB-8-5-11 were maintained in DMEM with 10% FCS and Pen/Strep with glutamine at 37 degree C in 5% CO2. For KB-8-5-11 cells, colchicine was added to the medium at a concentration of 100 ng/mL. HEK-293 cells transfected with empty vector (pcDNA) or vector containing human ABCB1 (MDR-19) or ABCG2 (R-5) have been described previously (Robey, Lin, Qiu, Chan & Bates, 2011) and were maintained in EMEM supplemented with 10% FCS, Pen/Strep and glutamine with 2 mg/ml G418 to select for the expression of the transporter. Cultures were confirmed to be free of mycoplasma infection using the MycoAlert Mycoplasma Detection Kit (Lonza, Walkersville, MD). For the screen, assay medium was identical to culture medium except for KB-8-5-11 where colchicine was excluded from the medium.
All cell lines were plated into 1536-well plates at 500 cells/well in 5 uL media. Compounds were then pinned in dose-response using a 1536-head pin tool (Kalypsis, San Diego, CA) and plates were incubated at 37 degree C in 5% CO2 for an additional 72 h. CellTiter-Glo reagent (Promega) was dispensed into the wells, incubated for 5 min and luminescence was read on a ViewLux instrument (Perkin-Elmer). Cytotoxic compounds were defined as those that yielded a curve class of -1.1, -1.2, -2.1, -2.2, -2.3, or -2.4, a maximum response of >50% and an AC50 of < 10 uM. Cherry-picked hits from screening analysis were tested with both the KB pair of cell lines, and the pcDNA (empty vector control) and MDR-19 (P-gp overexpressing) pair were tested, in the absence and presence of tariquidar.
Potency means the concentration at half of the fitted maximal effect.

Structure (SMILES) | Potency
Cc1ccc(O)c(C(CCN(C(C)C)C(C)C)c2ccccc2)c1 (stereo not given) | inactive
C[C@@H]1[C@H](C)CC[C@]2(C(=O)O)CC[C@]3(C)C(=CC[C@@H]4[C@@]5(C)C[C@@H](O)[C@H](O)[C@@](C)(CO)[C@H]5CC[C@]43C)[C@@H]12 | inactive
CC(=O)N[C@@H]1[C@H](O[C@@H]2c3ccc(c(Cl)c3)Oc3cc4cc(c3O[C@H]3O[C@H](CO)[C@@H](O)[C@H](O)[C@H]3NC(=O)CCCCCCCC(C)C)Oc3ccc(cc3Cl)C[C@H]3NC(=O)[C@H](N)c5ccc(O)c(c5)Oc5cc(O)cc(c5)[C@H](NC3=O)C(=O)N[C@H]4C(=O)N[C@H]3C(=O)N[C@@H]2C(=O)N[C@@H](C(=O)O)c2cc(O)cc(O[C@H]4O[C@H](CO)[C@@H](O)[C@H](O)[C@H]4O)c2-c2cc3ccc2O)O[C@H](CO)[C@@H](O)[C@@H]1O | inactive
C[C@H](O)[C@@H]1C(=O)N2C(C(=O)O)=C(S[C@@H]3CN[C@H](CNS(N)(=O)=O)C3)[C@@H](C)[C@@H]12 | inactive
OC[C@@H](O)[C@@H](O)[C@H](O)[C@@H](O)CO | inactive
Cn1cc(C=CC(=O)c2cccc(F)c2)cc1C=CC(=O)NO | inactive
O=C(Nc1ccc(Oc2ccnc3[nH]ccc23)c(F)c1)c1cccn(-c2ccc(F)cc2)c1=O | inactive
CC(C)N(CC[C@H](c1ccccc1)c1cc(CO)ccc1O)C(C)C | inactive
Cc1cnc(Nc2ccc(N3CCN(C)CC3)cc2)nc1Nc1cccc(S(=O)(=O)NC(C)(C)C)c1 | 3.26 µM (active)
CN[C@H]1[C@@H](O)[C@@H]2O[C@@H]3O[C@H](C)CC(=O)[C@]3(O)O[C@@H]2[C@@H](NC)[C@H]1O | inactive
COc1ccc(Nc2cc(-c3cnc(N)nc3)nc(N3CCOCC3)n2)cn1 | 1.46 µM (active)
Cc1noc(-c2ccc(CSCCC(=O)O)cc2)c1NC(=O)OC(C)c1ccccc1Cl (stereo not given) | inactive
CC1=C(C(=O)Nc2cc3cn[nH]c3cc2F)C(c2ccc(Cl)cc2F)N=C(c2ccnc(Cl)c2)N1 (stereo not given) | 20.6 µM (active)
CC(=O)N[C@H]1[C@@H]([C@H](O)[C@H](O)CO)OC(C(=O)O)=C[C@@H]1N=C(N)N | inactive
Cc1ccccc1C(=O)Nc1ccc(C(=O)N2CCCC(O)c3cc(Cl)ccc32)c(C)c1 (stereo not given) | inactive
CC(=O)N1CCN(c2ccc(OCc3nn(C)c(C)c3-c3cccc4c(CCCOc5cccc6ccccc56)c(C(=O)O)n(Cc5cccnc5)c34)cc2)CC1 | inactive
C=CC(=O)N1CCc2ccc(-n3c(=O)ccc4cnc5ccc(-c6cnn(C)c6)cc5c43)cc21 | 3.99 µM (active)
O=C1c2c(O)cccc2[C@@H]([C@@H]2O[C@H](CO)[C@@H](O)[C@H](O)[C@H]2O)c2cc(CO)cc(O)c21 | inactive
O=c1[nH]c(=O)n([C@H]2C[C@@H](O)[C@@H](CO)O2)cc1C=CBr | inactive
CCc1cc(C(C)=NOCc2ccc(C3CCCCC3)c(C(F)(F)F)c2)ccc1CN1CC(C(=O)O)C1 | inactive

Structure (SMILES) | Potency
CON=C(C(=O)N[C@@H]1C(=O)N2C(C(=O)O)=C(CSC(=O)c3ccco3)CS[C@H]12)c1csc(N)n1 | inactive
N#CC(=Cc1ccc(O)c(O)c1)C(=O)NCc1ccccc1 | inactive
CC1(C)O[C@@H]2C[C@H]3[C@@H]4CCC5=CC(=O)C=C[C@]5(C)[C@@H]4[C@@H](O)C[C@]3(C)[C@]2(C(=O)CO)O1 | inactive
Cc1cc(C(=O)NOCCO)c(Nc2ccc(I)cc2F)n(C)c1=O | inactive
CCCCCCCCCCCCc1ccc(S(=O)(=O)Nc2nncs2)cc1 | inactive
Cc1cn([C@@H]2O[C@H](CO)[C@@H](O)[C@H]2F)c(=O)[nH]c1=O | inactive
CON=C(C(=O)N[C@@H]1C(=O)N2C(C(=O)O)=C(Cn3ccc(=N)n3CCO)CS[C@H]12)c1csc(N)n1 | inactive
Cc1coc2c1C(=O)C(=O)c1c-2ccc2c(C)cccc12 | inactive
C[C@@]12C[C@@]3(O)O[C@@H](O1)[C@]1(COC(=O)c4ccccc4)[C@@H]3C[C@@]12O[C@@H]1O[C@H](CO)[C@@H](O)[C@H](O)[C@@H]1O | inactive
OCc1ccccc1O[C@@H]1O[C@H](CO)[C@H](O)[C@H](O)[C@H]1O | inactive
OCCN1C[C@H](O)[C@@H](O)[C@H](O)[C@@H]1CO | inactive
COc1ccc([C@@H]2CNC(=O)C2)cc1OC1CCCC1 | inactive
CCCCC(=O)O[C@]1(C(=O)CO)[C@@H](C)C[C@H]2[C@@H]3CCC4=CC(=O)C=C[C@]4(C)[C@@]3(F)[C@@H](O)C[C@@]21C | inactive
Cc1ccc2nc(NCCN)c3ncc(C)n3c2c1 | 5.17 µM (active)
N#Cc1c(NC(=O)c2cccc3ccccc23)sc2c1CCCC2 | 0.366 µM (active)
C=CC[C@@H]1C=C(C)C[C@H](C)C[C@H](OC)[C@H]2O[C@@](O)(C(=O)C(=O)N3CCCC[C@H]3C(=O)O[C@H](C(C)=C[C@@H]3CC[C@H](O)[C@H](OC)C3)[C@@H](C)[C@@H](O)CC1=O)[C@@H](C)C[C@@H]2OC | inactive
O=C(O)CCCCC(CCSCc1ccccc1)SCc1ccccc1 (stereo not given) | inactive
C=C1C[C@@]2(O)O[C@@]3(C[C@H]2C(C)C)[C@H](C)CC[C@H]13 | inactive
Nc1ccc(C(=O)Nc2cccc(-c3nc(N4CCOCC4)c4oc5ncccc5c4n3)c2)cn1 | inactive and 13 µM (active)
O=C(C[C@@H]1CC=CCCC(=O)O[C@H](c2ccccc2)CNC1=O)NCc1ccc(Cl)cc1 | inactive
